In this assay the test system is Human papillomavirus type 1a E7 protein (residues 1-88). The assay is described as follows: HPV1a E7 small-molecule binders, primary screen, biochemical, small-molecule microarray, residues 1-88, 635 nm (AID 1129). The following applies: small-molecule microarray binding, fluorescence 635 nm; higher = more signal.
The molecule `CC(=O)OC[C@H]1O[C@@H](ON=C[C@@H](C)[C@H](OCc2ccccc2)C(C)C)[C@H](OC(C)=O)[C@@H](OC(C)=O)[C@@H]1OC(C)=O` yielded a composite z-score of -0.19.
`CN1C(=O)C2C=CC(C(O)C(c3ccccc3)c3ccccc3)N(NC(=O)OC(C)(C)C)C2C1=O` (stereo unspecified) displayed a composite z-score of 1.18.
As to `COC(=O)C1=C(C)N(Cc2ccccc2)[C@]23O[C@](C(=O)OC)(C(=O)N2[C@@H]1c1ccccc1)[C@H]1CCOC(=O)[C@H]13`, the composite z-score stood at 0.192.
Regarding `C=C(CCCC)C(=O)CC[C@@H](OC(C)=O)c1cccc(OCCO)c1`, the composite z-score is -0.864.
The molecule `CO[C@@H]1COC(=O)CC=C[C@@H](C)[C@@H]2C=C[C@@H](O)[C@@H](COC(=O)CC=C[C@H]1C)O2` displayed a composite z-score of -0.912.
For `COC(=O)[C@@]1(Cc2ccccc2)[C@H]2c3cc(C(=O)N4CCCC4)n(Cc4ccccn4)c3C[C@H]2CN1C(=O)c1ccccc1` the value was 1.26; for `CCOC(=O)NN=C1C[C@@H](O)[C@@H](O)[C@@H]2[C@@H]3C(=O)N(C(C)(C)C)C(=O)[C@@H]3CC[C@@H]12`, -0.461.
For the molecule `C=CCN1C(=O)[C@]2(O[C@H](CCn3cc(CCO)nn3)[C@@H]([Si](C)(C)c3ccc(OC)cc3)[C@@H]2C)c2cc(N3CCOC3=O)ccc21`, the composite z-score was determined as 1.2.
For `CCOc1ccc(N2C(=O)/C(=C/C=C/c3ccccc3OC)S(=O)(=O)C2c2cccc([N+](=O)[O-])c2)cc1` (stereo unspecified) the value was 0.339; for `O[C@@H](Cc1ccccc1)[C@H]1C2C=CCCC(c3ccccc3)=C2CN1Cc1cccc(Cl)c1` (stereo partly specified), 1.14; for `CO[C@H]1O[C@H](CO)[C@@H](OC(=O)Nc2ccc(C#N)cc2)[C@H](OC(=O)c2cc3ccccc3[nH]2)[C@H]1OC(=O)c1cc2ccccc2[nH]1`, 1.18.

The values above are taken from PubChem BioAssay.
